Consider 15 compounds from PubChem BioAssay (Tox21).

A number with no mark means an inactive call. Inconclusive results are not listed. The source made the active and inactive calls. Calls follow the shape of the dose curve; as a rule, active = well fitted curve in the direction sought with a large enough effect in the repeat runs; inconclusive = weak or mixed curves; inactive = no such curve, though single readings can be large; an effect the other way counts as inactive or inconclusive.

The nature of experiment [1]: qHTS RealTime-Glo MT Cell Viability Assay in HEK293 cells - 16 hour (AID 1224872). Also: top concentration of the series differs between compounds; nearly all actives have a fitted effect of over 50% in size. The method, boiled down: (§1)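 Quantitative high-throughput screen of the Tox21 10K library in HEK293: cells and RealTime-Glo reagents plated together, compound added at 5 h, luminescence monitored through 40 h at 37 C.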
A short description of experiment [2]: qHTS RealTime-Glo MT Cell Viability Assay in HepG2 cells - 8 hour (AID 1224873). Also: nearly all actives have a fitted effect of over 55% in size. The method, boiled down:
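HepG2 cells (600/well) mixed with RealTime-Glo MT reagent, settled 5 h at 37 C/5% CO2 before compound addition. Nonlytic NanoLuc luminescence from viable-cell prosubstrate reduction read repeatedly during 40 h treatment at 37 C.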
(In qHTS, concentration-response curves come from the screen itself.)

Experiment [3] in a line: qHTS RealTime-Glo MT Cell Viability Assay in HEK293 cells - 40 hour (AID 1224874). Also: nearly all actives have a fitted effect of over 50% in size. Also: potency is read from the fitted curve at half-maximal effect. The following applies: RealTime-Glo luminescence; max response: active compounds read low. The procedure, abridged:
(§2)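 Luminescence readout at each listed time point; HEK293, 600 cells/well, RealTime-Glo MT reagent added with cells; compounds pinned (23 nL in DMSO) after 5 h at 37 C; continuous culture at 37 C.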

The nature of experiment [4]: A CellTox Green Cytotoxicity Assay to monitor cytotoxicity in HEK293 cells - 24 hour (AID 1224875). Also: series mostly up to about 77 µM; nearly all actives have a fitted effect of over 45% in size. The procedure, abridged: (§3)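 Read-out: fluorescence of a cell-impermeant cyanine dye staining DNA of dead cells, proportional to cytotoxicity. HEK293, 600 cells/well with reagent, compound (23 nL DMSO) added after 5 h; reads at 0, 8, 16, 24, 32, 40 h.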
Experiment [5] can be described thus: qHTS RealTime-Glo MT Cell Viability Assay in HepG2 cells - 32 hour (AID 1224877). Also: nearly all actives have a fitted effect of over 55% in size. The method, boiled down:
(§4)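 Compound treatment began 5 h after plating HepG2 cells (600/well) with NanoLuc luciferase and prosubstrate. Plates stayed at 37 C for 40 h; luminescence was captured at six time points, 0 h through 40 h.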

A short description of experiment [6]: qHTS RealTime-Glo MT Cell Viability Assay in HEK293 cells - 0 hour (AID 1224880). Also: nearly all actives have a fitted effect of over 45% in size. Also: potency is read from the fitted curve at half-maximal effect. As to activity change, negative = cytotoxicity: top concentration of the series differs between compounds. The procedure, abridged: as §2
The nature of experiment [7]: A CellTox Green Cytotoxicity Assay to monitor cytotoxicity in HEK293 cells - 32 hour (AID 1224881). Also: nearly all actives have a fitted effect of over 40% in size. The procedure, abridged:
as §3

Experiment [8] in a line: A CellTox Green Cytotoxicity Assay to monitor cytotoxicity in HepG2 cells - 0 hour (AID 1224882). Also: nearly all actives have a fitted effect of over 35% in size. The method, boiled down: (§5)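 HepG2, 600 cells/well premixed w/ CellTox Green; 5 h settle, 37 C/5% CO2; pintool cpd add (DMSO); 37 C, 40 h; fluorescence read at 0, 8, 16, 24, 32, 40 h.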
A short description of experiment [9]: A CellTox Green Cytotoxicity Assay to monitor cytotoxicity in HEK293 cells - 8 hour (AID 1224884). Also: nearly all actives have a fitted effect of over 35% in size. The method, boiled down: as §3
A short description of experiment [10]: qHTS RealTime-Glo MT Cell Viability Assay in HepG2 cells - 16 hour (AID 1224885). Also: nearly all actives have a fitted effect of over 50% in size. The method, boiled down:
as §4

Experiment [11] in a line: qHTS RealTime-Glo MT Cell Viability Assay in HEK293 cells - 24 hour (AID 1224886). Also: top concentration of the series differs between compounds; nearly all actives have a fitted effect of over 50% in size. The procedure, abridged: as §1
Experiment [12] can be described thus: qHTS RealTime-Glo MT Cell Viability Assay in HEK293 cells - 8 hour (AID 1224887). The procedure, abridged: as §2
Experiment [13] in a line: A CellTox Green Cytotoxicity Assay to monitor cytotoxicity in HEK293 cells - 16 hour (AID 1224888). Also: nearly all actives have a fitted effect of over 35% in size. The procedure, abridged: as §3
Experiment [14] is described as follows: qHTS RealTime-Glo MT Cell Viability Assay in HepG2 cells - 0 hour (AID 1224889). Also: nearly all actives have a fitted effect of over 50% in size. Also: potency is read from the fitted curve at half-maximal effect. The procedure, abridged:
as §4

A short description of experiment [15]: A CellTox Green Cytotoxicity Assay to monitor cytotoxicity in HepG2 cells - 8 hour (AID 1224890). Also: nearly all actives have a fitted effect of over 45% in size. The method, boiled down: as §5
The nature of experiment [16]: qHTS assay to identify small molecule antagonists of the estrogen receptor alpha (ER-alpha) signaling pathway using the BG1 cell line in the presence of 0.1 nM 17-beta-estradiol - cell viability counter screen (AID 1259241). Also: nearly all actives have a fitted effect of over 40% in size. The method, boiled down: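 Cytotoxicity counter-screen: live-cell protease activity measured by fluorescence (30 min reagent step) in the same wells. Cells were VM7Luc4E2 with endogenous ER-alpha and ERE-driven luciferase, treated 22 hr at 37C alongside 0.1 nM 17beta-estradiol final.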

A short description of experiment [17]: A CellTox Green Cytotoxicity Assay to monitor cytotoxicity in HepG2 cells - 16 hour (AID 1224876). Also: nearly all actives have a fitted effect of over 45% in size. The method, boiled down: as §5
Experiment [18] can be described thus: A CellTox Green Cytotoxicity Assay to monitor cytotoxicity in HepG2 cells - 24 hour (AID 1224878). Also: nearly all actives have a fitted effect of over 45% in size. The procedure, abridged:
as §5

Experiment [19] can be described thus: A CellTox Green Cytotoxicity Assay to monitor cytotoxicity in HepG2 cells - 40 hour (AID 1224879). Also: nearly all actives have a fitted effect of over 40% in size. The procedure, abridged:
as §5

The nature of experiment [20]: A CellTox Green Cytotoxicity Assay to monitor cytotoxicity in HepG2 cells - 32 hour (AID 1224883). Also: nearly all actives have a fitted effect of over 50% in size. The procedure, abridged:
as §5
% is scaled to controls: 0 for no effect and ±100 for the full control effect.

As to `Cc1c(N)c(=O)n(-c2ccccc2)n1C`, the Potency entry in experiment [1], in experiment [5], in [6], in experiment [8], in experiment [11] and in experiment [12] was “inactive” throughout. For the same compound, the Potency entry in [14] is “inactive”. The compound was classed as inactive in experiment [2], in experiment [4], in experiment [7], in [9], in experiment [10] and in [13]. Moreover, the compound was called inactive in [15] and in [16]. Also, in experiment [3], the max response is -5.41%.

For the compound `CCNS(=O)(=O)c1ccc(C)cc1`, the Potency result in experiment [1], in [19], in experiment [6], in experiment [8], in experiment [12] and in experiment [14] was “inactive” each time. Further, the compound was classed as inactive in experiment [2], in experiment [4], in [17], in [18], in [10] and in [13]. Further, in experiment [15], the result was inactive. Further, the max response in experiment [3] was 0.516%.

`CCCCS(=O)(=O)N[C@@H](Cc1ccc(OCCCCC2CCNCC2)cc1)C(=O)O`: the Potency result in experiment [1], in experiment [19], in experiment [6], in experiment [8], in experiment [20] and in experiment [11] was “inactive” in each case. In addition, the Potency result in experiment [12] and in experiment [14] was “inactive” in each case. For the same compound, the result in experiment [2], in experiment [17], in experiment [18], in experiment [9], in [10] and in experiment [13] was inactive. Besides, the outcome in [15] and in experiment [16] was inactive. The max response in experiment [3] is -0.348%.

For `COC(=O)C1=C(C)NC(C)=C(C(=O)OC(C)C)C1c1cccc2nonc12` (stereo not drawn), the Potency was 16.9 µM (active) in experiment [3], 1.69 µM (active) in [6] and 1.07 µM (active) in [14]. Moreover, the result in experiment [4], in experiment [17], in [18], in [7], in experiment [9] and in experiment [13] was inactive. In addition, the result in [15] was inactive. The Potency result in experiment [19], in [8] and in experiment [20] was “inactive” throughout.

For the compound `Cc1cc(C)c(N=Nc2c(O)c(S(=O)(=O)O)cc3cc(S(=O)(=O)O)ccc23)cc1C`, the viability change, negative = cytotoxic in experiment [2] was 5.41% [at 6.97 µM]. Moreover, the activity change was 16.7% [at 6.97 µM] in [4] and 15.4% [at 6.97 µM] in experiment [13]. In addition, the cytotoxicity increase in [17] is 0.0418% [at 6.97 µM]; in [19], -2.22% [at 6.97 µM]; in [20] it was -2.71% [at 6.97 µM]; in experiment [9], 0% [at 6.97 µM]; in experiment [15], 3.92% [at 6.97 µM]. The activity change, negative = cytotoxic in experiment [5] was -2.9% [at 6.97 µM]; in experiment [10] it was 0.476% [at 6.97 µM]. Also, the figures for the cytotoxicity in [18] and in experiment [8] were -2.84% [at 6.97 µM] and 2.93% [at 6.97 µM], respectively. Moreover, the activity change, negative = cytotoxicity in [16] was -12.4% [at 8.39 µM].

`Nc1ccn([C@@H]2O[C@H](CO)[C@@H](O)[C@@H]2O)c(=O)n1`: the Potency result in experiment [1], in experiment [19], in experiment [8], in experiment [20], in experiment [11] and in experiment [12] was “inactive” each time. Further, the Potency entry in [14] was “inactive”. The compound was classed as inactive in experiment [2], in [4], in experiment [17], in [18], in [7] and in experiment [9]. Also, the compound was classed as inactive in experiment [10], in [13], in experiment [15] and in experiment [16]. The max response in experiment [3] was 6.05%.

Consider `Cc1nc(C2CCCCC2)c(-c2ccc(S(N)(=O)=O)c(F)c2)o1`, for which the compound was called inactive in experiment [4], in experiment [17], in experiment [18], in experiment [7], in [13] and in experiment [15]. In addition, in experiment [16], the result was inactive. Also, the Potency entry in [5], in experiment [19], in experiment [20] and in [14] was “inactive” throughout.

In the case of `C=COCC1CCC(COC=C)CC1` (stereo not drawn), the call in experiment [2], in experiment [4], in [9], in [10], in experiment [13] and in [15] was inactive. In addition, the max response in experiment [3] was -3.6%. Further, the Potency result in [5], in experiment [8], in experiment [11] and in experiment [14] was “inactive” each time.

In the case of `COc1ccnc(CS(=O)c2nc3cc(OC(F)F)ccc3[nH]2)c1OC` (stereo not drawn), the Potency entry in experiment [1], in experiment [5], in experiment [19], in [6], in [8] and in experiment [20] was “inactive” each time. For the same compound, the Potency entry in experiment [11], in experiment [12] and in experiment [14] was “inactive” in each case. Also, the compound was classed as inactive in experiment [2], in [4], in experiment [17], in [18], in experiment [9] and in experiment [10]. Moreover, the compound was called inactive in experiment [13] and in [15].

Consider `CCCCCCCCCC[N+](C)(C)[O-]`, for which the Potency entry in experiment [1], in [5], in experiment [8], in experiment [11], in [12] and in experiment [14] was “inactive” each time. In addition, the compound was called inactive in experiment [2], in [4], in experiment [7], in experiment [9], in experiment [10] and in experiment [13]. The compound was classed as inactive in experiment [15] and in [16]. Further, in experiment [3], the max response is -6.97%.

With `c1ccc(CCc2ccccc2)cc1`, the Potency entry in experiment [1], in experiment [6], in [8], in [11] and in experiment [12] was “inactive” each time. For the same compound, the outcome in experiment [2], in experiment [9], in [10], in experiment [13] and in experiment [16] was inactive. Also, the max response in experiment [3] is -4.4%.

`Cc1ccc(C(=O)c2ccc(CC(=O)O)n2C)cc1`: the Potency entry in experiment [1], in experiment [5], in experiment [11] and in experiment [12] was “inactive” each time. In addition, the compound was called inactive in [2], in [4], in experiment [7], in experiment [10], in [13] and in [16]. Also, the max response in [3] was 1.68%.

Take `COCCOCC(OC)OC`: the Potency result in experiment [1], in experiment [19], in [8], in experiment [11], in [12] and in experiment [14] was “inactive” throughout. The outcome in [2], in [4], in experiment [17], in [18], in experiment [7] and in experiment [9] was inactive. Further, the compound was classed as inactive in experiment [10], in [13] and in experiment [15]. Also, the max response in [3] is -1.01%.

For the compound `Cc1nc2ccc(CN(C)c3ccc(C(=O)N[C@@H](CCC(=O)O)C(=O)O)s3)cc2c(=O)[nH]1`, the Potency result in experiment [1], in experiment [5], in [19], in experiment [6], in experiment [8] and in experiment [20] was “inactive” throughout. Further, the Potency result in experiment [11], in experiment [12] and in experiment [14] was “inactive” each time. Moreover, the compound was classed as inactive in experiment [2], in experiment [4], in [17], in [18], in experiment [7] and in experiment [9]. Besides, the compound was classed as inactive in experiment [10], in [15] and in experiment [16].

In the case of `NCCCC[C@H](N[C@@H](CCc1ccccc1)C(=O)O)C(=O)N1CCC[C@H]1C(=O)O`, the Potency result in [1], in experiment [19], in experiment [6], in experiment [8], in experiment [20] and in experiment [11] was “inactive” in each case. Besides, the Potency entry in experiment [12] is “inactive”. The result in experiment [2], in experiment [4], in experiment [17], in experiment [18], in [7] and in [9] was inactive. Besides, the result in experiment [10], in [13], in experiment [15] and in experiment [16] was inactive.
